Shown are actives, neighbours in structure and some others; about 17% of the full set was active somewhere.
TDP1 inh = inhibitors of human tyrosyl-DNA phosphodiesterase TDP1; 350,000 compounds, 0.28% hits; Q9NUW8; Potency, µM (series often up to 130 µM), for inactives: at the highest dose activity change, negative = inhibition, usual class: inhibitors; recombinant TDP1, AlphaScreen DNA substrate cleavage; also: % is scaled to controls: 0 for no effect and ±100 for the full control effect; nearly all actives have a fitted effect of over 40% in size
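Tdp1 1 nM final; 15 min RT w/ cpd; substrate 15 nM, 5 min; beads 10 ug/ml, 10 min; AlphaScreen read. Neg ctrl: no enzyme.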
DT40 TDP1 no CPT = qHTS for Inhibitors of human tyrosyl-DNA phosphodiesterase 1 (TDP1): qHTS in cells in absence of CPT | DT40 Tdp1-/- hTDP1 cells, no CPT, ATP luminescence, 48 h | Potency, µM (titrated, usually from 46.2 µM), for inactives: at the top dose activity change, negative = growth inhibition, hits mostly inhibitors | 420,000 compounds, 15% hits | AID 686978, 2013; also: % is scaled to controls: 0 for no effect and ±100 for the full control effect; nearly all actives have a fitted effect of over 55% in size
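Cells were dispensed at 400 per well, compounds added by pin tool, plates incubated ≥48 hr at 37 °C, then CellTiter-Glo added for 30 min at room temperature before luminescence reading. Line: DT40 Tdp1-/- complemented with hTDP1; camptothecin omitted.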
TDP1 cell CPT = growth inhibition of DT40 Tdp1-/-;hTDP1 cells with camptothecin (screen for TDP1 inhibitors); chicken DT40 Tdp1-/-;hTDP1 cells + 20 nM CPT, ATP luminescence, 48 h; Potency, µM (titrated, usually from 46.2 µM), for the others: at the top dose activity change, negative = growth inhibition, hits mostly inhibitors; 420,000 compounds, 12% hits; AID 686979; also: % is scaled to controls: 0 for no effect and ±100 for the full control effect; nearly all actives have a fitted effect of over 55% in size
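Chicken DT40 Tdp1-/- cells stably complemented with human TDP1 were seeded at 400 cells/well in medium containing 20 nM camptothecin, exposed to pin-transferred compounds, and grown at 37 °C for at least 48 hr. Viability was read as ATP luminescence.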
ClpP mod = qHTS Assay for Activators of ClpP; AID 651965, 2013; 340,000 compounds, 1.9% hits; ATP-dependent Clp protease proteolytic subunit (Bacillus subtilis (strain 168)), P80244; Potency, µM (highest dose often 57.5 µM), for the others: top-dose activity change, negative = active; purified B. subtilis ClpP, FRET peptide cleavage, 20 min; active = well fitted falling curve with a large enough effect; inconclusive = small, poorly fitted or top-dose-only effect; inactive = no such curve, though single readings can be large or run the other way; also: the source files actives as falling curves though it sought activators and does not explain the sign; nearly all actives have a fitted effect of over 65% in size
Target sequence (P80244 whole entry, looked up): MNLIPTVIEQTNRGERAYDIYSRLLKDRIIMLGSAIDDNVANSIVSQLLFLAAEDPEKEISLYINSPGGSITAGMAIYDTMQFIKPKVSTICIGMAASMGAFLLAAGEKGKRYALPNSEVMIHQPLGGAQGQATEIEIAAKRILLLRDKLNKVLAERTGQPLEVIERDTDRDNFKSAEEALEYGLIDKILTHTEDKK
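ClpP 10 microg/mL final, pH 8 Tris/KCl buffer with BSA, glycerol, Tween-20; compound pinned in; FRET-FV substrate; RT 20 min; Ex320/Em430; ΔFRET vs ADEP 5.8 microM, DMSO, no enzyme.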
Starred values were filed as active, the others as inactive; ? = inconclusive; . = no result shown; ! = repeats disagree; [ ] = another dose, or the depositor's remark. Unless noted, calls follow the shape of the dose curve; as a rule, active = well fitted curve in the direction sought with a large enough effect; inconclusive = small, poorly fitted or top-dose-only effect, or another doubt; inactive = no such curve, though single readings can be large; an effect the other way counts as inactive or inconclusive. Potency is read from the fitted curve at half-maximal effect.

SMILES | TDP1 inh | DT40 TDP1 no CPT | TDP1 cell CPT | ClpP mod
CCOc1ccc(CCNC(=O)CCn2c(=O)c3cccn3c3ccc(F)cc32)cc1OCC | 5% | 13µM* | ? | -1%
COC(=O)c1cc2ccsc2n1CC(=O)Nc1cc(Cl)ccc1OC | 5% | 13µM* | 7.3µM* | -9%
COc1cccc(CNc2ccc([N+](=O)[O-])cc2C)c1 | 4% | 18µM* | ? | 5%
Cn1c(SCC(=O)NNC(=O)c2ccccc2)nnc1C(F)(F)F | 1% | 0% | 0% | 1%
Cc1ccccc1CNC(=O)c1ccc(CSc2nc3cccnc3n2Cc2ccccc2)cc1 | 7% | 13µM* | ? | 5%
CC(=O)c1ccc(OCc2cc(C(=O)N(C)C(C)c3nccs3)no2)cc1 (stereo unspecified) | . | ? | 16µM* | -2%
Cc1ccc(S(=O)(=O)Nc2ccc3cn[nH]c3c2)c(C)c1 | -2% | -19% | ? | -1%
CN[C@H]1C[C@H]2c3cc(-c4ccccc4)ccc3CCN2C(=O)[C@H]1[C@H](C)O | . | ? | ? | -4%
Cc1ccc(C2CC(=O)Oc3cc4c(cc32)OCO4)cc1 (stereo unspecified) | -14%[234 µM] | . | . | .
COc1ccc(-c2ccc(C(=O)Nc3ccc(C(C)C)cc3)c3occc23)c(C)c1 | . | 16µM* | ? | ?
Cc1cccc(CNc2ncnc3ccc(-c4ccc(C(=O)N(C)C)cc4)cc23)c1 | 3% | 26µM* | ? | .
COc1cccc(C2c3c(-c4cc(Cl)c(C)cc4O)n[nH]c3C(=O)N2Cc2cccnc2)c1 (stereo unspecified) | 4% | 16µM* | ? | 3%
O=C(C[n+]1cccc(CNC(=O)c2ccc(OC(F)F)cc2)c1)c1ccccc1 | 3% | -5% | -10% | .
CO[C@@H]1CN(C)C(=O)c2ccc(NS(=O)(=O)c3c(C)noc3C)cc2OC[C@@H](C)NC[C@@H]1C | . | 34% | -8% | 1%
Cc1ccc2nc(SC(C)C(=O)N3CCOCC3)[nH]c2c1 (stereo unspecified) | 7% | 3% | 4% | .
c1ccc2c(c1)CCN(c1nc(CN3CCOCC3)nc3sc4c(c13)CCCC4)C2 | 11% | 16µM* | 23µM* | -2%
NNc1nccc(Nc2ccccc2C(=O)O)n1 | 1% | -22% | -10% | -11%
COc1cccc(NC(=O)CN(C)C(=O)c2cccc(S(=O)(=O)N3CCN(c4ccccc4)CC3)c2)c1 | 3% | -59% | ? | -4%
CN(C)C(=O)NC(Nc1ccc(Cl)cc1Cl)C(Cl)(Cl)Cl (stereo unspecified) | -1% | 18µM* | ? | -1%
Cc1ccccc1NS(=O)(=O)c1ccc(OCC(=O)N2CCCC2)cc1 | 5% | -7% | -3% | 28µM*
NCCNc1cc(N2CCCC2)ccc1[N+](=O)[O-] | -6% | ? | 23µM* | .
Cc1c(O)ccc2c(CN(C)Cc3ccccc3)cc(=O)oc12 | . | 18µM* | ? | .
Cc1ccc(NC(=O)CSc2nc3c([nH]c4ccccc43)c(=O)n2C)cc1 | 1% | 8.2µM* | 13µM* | -6%
COc1ccc(-n2c(N3CCN(C)CC3)nc3sc4c(c3c2=O)CCCCC4)cc1 | -3% | 15µM* | 23µM* | -6%
O=C(NCC1Cc2cccc(-c3cnccn3)c2O1)C1COc2ccccc2O1 (stereo unspecified) | . | -19% | 10% | .
SMILES | TDP1 inh | DT40 TDP1 no CPT | TDP1 cell CPT | ClpP mod
COc1ccc(CCN2C(=O)CS/C2=N\NC(=O)c2ccc(C(C)(C)C)cc2)cc1OC | 0% | 15µM* | ? | -3%
Cc1cc(O)c(C(C)C)cc1N=Cc1ccc([N+](=O)[O-])cc1 | . | 16µM* | 7.3µM* | 1%
O=C1N/C(=N\N=C\c2cccnc2)SC1Cc1ccc(SC(F)F)cc1 (stereo unspecified) | 9% | 3.7µM* | 2.9µM* | -1%
Cc1ccc(S(=O)(=O)N2CCC(C(=O)N3CCCC(C(F)(F)F)C3)CC2)cc1C (stereo unspecified) | 0% | -26% | ? | -3%
CCOC(=O)CC/C(=N\NC(N)=O)c1ccc(OC)c(Cl)c1 | -1% | 7% | 9% | -3%
Nc1nc(N)c(S(=O)(=O)c2ccccc2)c(Nc2ccc(F)cc2)n1 | 6% | . | . | -6%
O=C(NCC(=O)N1CCN(c2ccccc2F)CC1)c1ccc(Br)o1 | . | -2% | -11% | -5%
CCOC(=O)N1CCC(NC(=O)c2cc3c(-c4ccccc4F)nn(C)c3s2)CC1 | 3% | 8.2µM* | 13µM* | 4%
COCC(=O)O[C@]1(CCN(C)CCCc2nc3ccccc3[nH]2)CCc2cc(F)ccc2[C@@H]1C(C)C | 9%[56.1 µM] | 16µM* | 21µM* | 2%
Cc1cccc(C)c1NC(=O)CS(=O)(=O)c1nc(-c2ccc(Cl)cc2)cn1-c1ccccc1 | 9% | 16µM* | 9.2µM* | -2%
O=C(NCCc1c[nH]c2ccccc12)c1cc(S(=O)(=O)N2CCCCC2)ccc1N1CCOCC1 | 8% | 13µM* | ? | -16%
Cc1ccc(C)c(Cn2c(=O)n(-c3ccc(Cl)cc3)c(=O)c3c4c(sc32)CCC4)c1 | 3% | -7% | -23% | 1%
COc1cc(/C=N/NC(=O)NC23CC4CC(CC(C4)C2)C3)ccc1OCC(N)=O | . | 8.2µM* | ? | 0%
COc1ccc(-c2coc3c(C(=O)NCc4cccc(Cl)c4)cccc23)c(C)c1 | . | 15µM* | 15µM* | ?
Cc1ccc(OCC(O)CN2CCN(CC(O)COc3ccc(C)cc3)CC2)cc1 (stereo unspecified) | 0% | ? | -29% | -1%
CN(CC1COc2ccccc2O1)C(=S)NC1CCCCC1 (stereo unspecified) | 7% | ? | ? | 2%
COC(=O)CN1C(C(=O)c2ccccc2)=C(OC(=O)c2ccc(F)cc2)c2ccccc2S1(=O)=O | 2% | -23% | 16µM* | -3%
CCOC(=O)C(C)Sc1ncc(OC)c(Sc2ccc(Cl)cc2)n1 (stereo unspecified) | -4% | -1% | -8% | -1%
O=C(NCCOc1ccccc1Cl)C(=O)NCCOc1ccccc1Cl | 0% | -24% | 5% | 0%
Cc1ccc(NC(=O)CN2C(=O)COc3ccc(S(=O)(=O)N4CCOCC4)cc32)c(Cl)c1 | 8% | ? | ? | 1%
O=C(CN1CCCC1)N1c2ccccc2Sc2ccc(Cl)cc21 | 6% | ? | 10% | 1%
CCCN1CNc2c(c(=O)[nH]c(=S)n2CCc2ccc(Cl)cc2Cl)C1 | 2% | 13µM* | ? | -3%
Cc1cc(=O)[nH]c2ccccc12 | 2% | 0% | ? | -17%
CCn1c(NCc2ccc(OC)cc2)nc2ccccc21 | 0% | ? | -14% | -2%
CN(C)c1ccc(C=C2C=Cc3ccccc32)cc1 | . | -17% | -12% | -3%
C(=N\NC1=Nc2cccc3cccc1c23)/c1ccccn1 | 11% | 9.2µM* | 8.2µM* | 1%
CC1(C)COC(/C=C/c2cccc([N+](=O)[O-])c2)=N1 | -1% | 12µM* | ? | .

Screening results from PubChem.
